From publication PMC4336329 (PLoS ONE, 2015)
About 14,000 (4.5%) of roughly 310,000 compounds showed an effect of 50% or more. The effect is printed as a negative number. This is one part of a sample in which strong results are shown more often than they occur.

molecular target: human ether-à-go-go-related gene (hERG) potassium channel (human, UniProt Q12809); experiment: primary screen, population patch clamp on CHO cells stably expressing hERG; higher = less effect of the substance
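Also: peak tail current of the secondary pulse compared with the same well before compound.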

Sequence of human ether-à-go-go-related gene (hERG) potassium channel (Q12809 whole entry, looked up): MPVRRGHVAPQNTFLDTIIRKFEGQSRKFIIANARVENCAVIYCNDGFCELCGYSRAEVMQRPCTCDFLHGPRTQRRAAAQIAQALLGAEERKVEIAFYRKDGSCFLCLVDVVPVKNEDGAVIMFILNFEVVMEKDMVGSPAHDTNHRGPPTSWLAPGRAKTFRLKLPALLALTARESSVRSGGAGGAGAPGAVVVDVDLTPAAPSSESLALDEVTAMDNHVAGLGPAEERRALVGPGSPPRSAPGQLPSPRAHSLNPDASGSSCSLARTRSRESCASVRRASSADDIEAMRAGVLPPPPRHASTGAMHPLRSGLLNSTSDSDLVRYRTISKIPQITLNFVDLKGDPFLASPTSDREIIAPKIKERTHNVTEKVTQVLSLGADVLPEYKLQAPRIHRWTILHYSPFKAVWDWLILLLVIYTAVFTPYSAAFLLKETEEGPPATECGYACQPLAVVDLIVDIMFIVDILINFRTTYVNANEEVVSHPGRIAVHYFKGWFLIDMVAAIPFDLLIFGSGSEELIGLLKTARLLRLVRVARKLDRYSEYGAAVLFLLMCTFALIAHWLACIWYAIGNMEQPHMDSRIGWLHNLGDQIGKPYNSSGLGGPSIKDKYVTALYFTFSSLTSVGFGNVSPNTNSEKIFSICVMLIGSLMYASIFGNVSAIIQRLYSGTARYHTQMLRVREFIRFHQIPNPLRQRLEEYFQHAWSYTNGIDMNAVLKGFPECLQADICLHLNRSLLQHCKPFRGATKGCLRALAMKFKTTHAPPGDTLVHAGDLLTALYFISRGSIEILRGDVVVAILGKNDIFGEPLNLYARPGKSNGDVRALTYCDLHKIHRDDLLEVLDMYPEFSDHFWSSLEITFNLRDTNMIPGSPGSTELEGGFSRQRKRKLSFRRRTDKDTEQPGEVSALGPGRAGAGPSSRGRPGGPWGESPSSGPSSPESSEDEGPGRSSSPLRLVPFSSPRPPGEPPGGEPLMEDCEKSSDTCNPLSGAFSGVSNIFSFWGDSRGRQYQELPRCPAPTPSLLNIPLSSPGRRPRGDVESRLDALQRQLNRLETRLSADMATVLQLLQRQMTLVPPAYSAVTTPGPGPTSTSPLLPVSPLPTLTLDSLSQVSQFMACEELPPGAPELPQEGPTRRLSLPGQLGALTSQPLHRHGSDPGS

SMILES	hERG current change (%, negative = inhibition) at 10uM [%]
O=C(Nc1c2c(nn1-c1ccccc1)CS(=O)(=O)C2)C1CCCC1	-0.437
CCSc1nnc(-c2cccc(S(=O)(=O)N(C)C)c2)n1-c1cc(OC)ccc1OC	-49.8
O=C(Nc1ccc(Cc2ccncc2)cc1)c1ccc(N2CCOCC2)c([N+](=O)[O-])c1	-59.1
CC(C)OC(=O)c1c2c(n3ccccc13)C(=O)c1ccccc1C2=O	5.73
COc1ccc2nc(C)cc(NCCN3CCOCC3)c2c1	15.4
CCCCCCc1ccc(N2C[C@H](Cc3ccccc3)[C@@H](CC(=O)NCc3ccc(OC)cc3)C2=O)cc1	-4.42
CC(C)Cc1ccc(S(=O)(=O)N2CCN(C(=O)c3ccco3)CC2)cc1	-11.1
COc1ccc(S(=O)(=O)N(CC(C)C)C2CCS(=O)(=O)C2)cc1OC (stereo not shown)	4.62
COc1ccc(C/C(N)=N/OC(=O)Cc2ccccc2)cc1	-7.03
CN1CCN(Cc2cc(=O)oc3cc4c(cc23)CCC4)CC1	-8.2
Cc1nc(NCc2ccco2)c2c3c(sc2n1)CCC3	-24.3
COc1ccccc1C(=O)Nc1ccc(OCC(=O)N2CCCCC2)cc1	-2.87
O=C(CN1CCN(Cc2ccccc2)CC1)Nc1ccc(N2CCOCC2)cc1	-3.67
COc1cccc(NC(=O)CSc2nnc(-c3ccoc3C)n2C)c1	4.35
CN(C)CCOc1ccc2c(c1)Sc1ccccc1CC2=O.Cl	-64.8
O=c1c2ccccc2oc2ccc(NCCCn3ccnc3)cc12	9.83
COc1ccc(C(CNC(=O)c2ccccc2C)N2CCCC2)cc1 (stereo not shown)	-16.2
c1ccc(C(c2nnnn2Cc2cccs2)N2CCN(C3CCCC3)CC2)cc1 (stereo not shown)	-46.3
CCCCCCN1C=C/C(=C\C=C(C#N)C#N)c2ccccc21	-37.4
O=C(CN1CCC(O)(c2ccc(F)cc2)CC1)NCc1ccc(F)cc1	-34.2
O=C(C(=O)N1CCN(C(=O)c2ccco2)CC1)c1c[nH]c2ccccc12	-2.67
CCOC(=O)C1(CCCc2ccccc2)CCN(Cc2cnc(C)s2)CC1	-73.1

SMILES	hERG current change (%, negative = inhibition) at 10uM [%]
N=c1c(C(=O)NCC2CCCO2)cc2c(=O)n3ccccc3nc2n1Cc1ccccc1Cl (stereo not shown)	-67.9
Cc1csc(NC(=O)CSc2nnc(-c3ccco3)n2C)n1	-31.6
Cc1cccc(C(=O)NCC(c2ccco2)N2CCc3ccccc32)c1 (stereo not shown)	-25.6
C#CCOC(=O)C[N+](C)(C)C/C=C/c1ccccc1.[Cl-]	10.4
C[C@@H]1CC=C[C@H]2[C@H]1C(=O)N(Cc1ccccc1)[C@H]2c1ccoc1	3.54
Cc1nc(NC(=O)c2ccccc2)sc1-c1csc(NCCc2ccccc2)n1	12
Cc1ccc(COC(=O)c2cc(S(=O)(=O)N3CCCCC3)ccc2N2CCOCC2)cc1	-13.9
CCCCCn1nc(C(=O)N(CC(C)C)c2c(N)n(CCCC)c(=O)[nH]c2=O)c2ccccc2c1=O	-76.6
CCOC(=O)C1(CC)NC(c2ccc(OC)c(OC)c2)C2C(=O)N(c3cccc(C(C)=O)c3)C(=O)C21 (stereo not shown)	16.5
Fc1ccc(NC(=S)NCCc2ccccc2)c(F)c1F	-1.12
C[C@H]1CN(C2CCCCC2)C(=O)[C@@H]1CC(=O)NCc1ccccc1	-6.72
Cc1c(NC(=O)C2(C)CCCCC2)c(=O)n(-c2ccccc2)n1C	6.22
Cc1nc(Nc2ccc(S(N)(=O)=O)cc2)sc1-c1ccccc1	12.9
CCOC(=O)c1[nH]c2ccc(OC)cc2c1N=CN(C)C	-7.13
CN(C)CCNC(=O)/C(=C/c1cccc([N+](=O)[O-])c1)NC(=O)c1ccccc1	-66.9
COc1cccc(CNC(=O)c2nnn(CC(=O)Nc3ccc(Br)cc3)c2N)c1	17.5
O=C(NCCCn1ccnc1)c1cc(S(=O)(=O)N2CCOCC2)ccc1F	26.8
CCCCNC(=S)NCCN1CCN(C(=S)NCCCC)CC1.Cl	-8.2
CN1CCN(CCCNC(=O)c2ccc(Cn3c(=S)[nH]c4ccc(Br)cc4c3=O)cc2)CC1	17.4
COc1ccc(C)cc1NC(=O)C(OC(=O)c1ccc(Cl)c(S(=O)(=O)N(C)c2ccccc2)c1)c1ccccc1 (stereo not shown)	-0.711
CCCCc1cc(=O)oc2cc(C)cc(OCC(=O)NCC3CCC(C(=O)O)CC3)c12 (stereo not shown)	-1.21
COC(=O)c1ccc(/C=C2/SC(=S)N(CCCC(=O)Nc3ccccn3)C2=O)cc1	15.4

SMILES	hERG current change (%, negative = inhibition) at 10uM [%]
C=CCc1cccc(CNc2nc3ccccc3n2CCC)c1O	5.13
COc1ccc(Cn2c(=O)[nH]c3cc(C(=O)N4CCN(c5ccccc5)CC4)ccc3c2=O)cc1	9.23
Cc1cc(-n2nc3ccccc3n2)c(O)c([N+](=O)[O-])c1	6.11
COc1ccccc1Cc1noc(COc2cccc(C)c2C)n1	3.03
Cn1c(=O)c2c([nH]c(=S)n2CCCc2ccccc2)n(C)c1=O	15.5
CCN1CCN(CCCN(Cc2ccco2)C(=S)Nc2ccccc2Cl)CC1	-53.5
CSc1ccccc1NC(=O)COC(=O)Cn1cc(C(F)(F)F)ccc1=O	4.23
CCc1ccc(C(=O)OCC(=O)c2c(N)n(CC(C)C)c(=O)n(C)c2=O)cc1	-0.249
COC(=O)C1=C(C)N(CC2CC2)C(=NCc2cc(OC)c(OC)c(OC)c2)N[C@H]1c1ccccc1	-17.5
COCC1CCN(Cc2nc(COc3ccccc3)no2)C1 (stereo not shown)	12.3
O=c1[nH]c2ccccc2nc1/C=C(\O)c1cccs1	19.5
CS(=O)(=O)c1ccc(Cl)c(NC(=O)COC(=O)c2cccc(S(=O)(=O)N3CCCC3)c2)c1	-51.5
CCc1ccc(-c2cc(C)no2)cc1S(=O)(=O)N1CCC(C)CC1	-15.8
COC(=O)Nc1ccc(S(=O)(=O)N(CCO)CC(F)(F)C(F)F)cc1	18.3
Cn1cc(CN2CCCC(CO)(Cc3cccc(Cl)c3)C2)cn1 (stereo not shown)	-17.1
CN(C(=O)c1ccccc1C(=O)OCC(=O)Nc1ccc(S(N)(=O)=O)cc1)c1ccccc1	-5.32
COc1ccc([C@H]2CC(=O)C=C(/C=C/c3ccc(C(F)(F)F)cc3)C2)cc1	-62.9
CC(=O)N1c2ccc(S(=O)(=O)N(C)CC(=O)NC3CCCC3)cc2CC1C (stereo not shown)	-23.1
CCOc1cccc2sc(N(CCN(C)C)C(=O)c3ccc4c(c3)OCCO4)nc12.Cl	-53.5
O=C(c1ccc(NC2=NC3CS(=O)(=O)CC3S2)cc1)N1CCN(c2ccccc2)CC1 (stereo not shown)	20.7
CCOCCCNC(=O)Cn1cnc2c(cnn2-c2ccc(C)c(C)c2)c1=O	3.91
Cl.O=C(c1ccccc1)c1coc2ccc(O)c(CN3CCOCC3)c12	-60.7

SMILES	hERG current change (%, negative = inhibition) at 10uM [%]
COc1ccc(C(O)c2coc3ccc(O)c(CN(C)C)c23)cc1 (stereo not shown)	-47.9
O=C(C1CCN(Cc2ccc(F)cc2)CC1)N(CCO)Cc1ccccc1	-10.6
COC(=O)c1sc(S(=O)(=O)NCc2ccccc2)c(C(=O)OC)c1C	-50.4
COc1ccc(N2CC(C(=O)N3CCN(Cc4ccc5c(c4)OCO5)CC3)CC2=O)cc1 (stereo not shown)	-19
CCCCN(CC(=O)NC(C)(C)C)C(=O)C(=O)Nc1ccc2c(c1)OCCO2	-0.704
O=C(Cc1ccccc1)N1CCC(c2nc(-c3ccc(F)cc3)no2)CC1	-50.6
CCN(CC)S(=O)(=O)c1ccc2c(c1)c(=O)c(C(=O)NCCN(C)CCc1ccccc1)cn2C	-67.1
COc1ccc(C(=O)Nc2ccc(N3CCCCCC3)cc2)cc1S(=O)(=O)N1CCOCC1	-40.1
Cc1cc(=O)oc2cc(OCC(=O)NC3CCCC3)ccc12	-67.2
CC(C)Nc1nc(-c2ccccc2)nc(-n2ccnc2)n1	-0.0673
COc1ccc(C(=O)Nc2ccc(S(=O)(=O)Nc3nccnc3OC)cc2)cc1	8.73
CCCn1nnnc1NCc1ccc(N(C)C)cc1	1.95
COc1ccc(C(=O)NC(C)CCc2ccccc2)c(O)c1 (stereo not shown)	-55.5
O=C(Nc1ccc(Cl)cn1)c1ccc(Br)c(S(=O)(=O)N2CCCCC2)c1	18.7
CNC(=O)CN(c1cc(C)ccc1OC)S(=O)(=O)c1ccc(C)cc1	-0.703
CCC(C)CCN1C(N(C)C)=NC[C@@H]1C (stereo partly shown)	15.3
Cl.OC(COc1ccc(F)cc1)CN1CCN(c2ccccc2F)CC1 (stereo not shown)	-66.6
CCNc1nc2[nH]c(=O)c3c(c2s1)OC(N)=C(C#N)C3c1ccc(C)cc1 (stereo not shown)	1.97
Cc1ccc(NC(=O)c2cc([N+](=O)[O-])ccc2N2CCOCC2)cc1S(=O)(=O)N1CCOCC1	-46
